GalR3 antag – blocks the human galanin receptor 3. HEK293 GalR3-CNG cAMP membrane potential fluorescence; galR3 body fused to GalR1 C-terminus. AID 651719. 360,000 compounds, 0.44% hits. inhibition, % at 3 µM. O60755;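 active means inhibition above the screen-wide average plus 3 SD, cut at about 13% in these data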;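 further: forskolin and galanin both at EC90 stimulate the cells; cAMP rise reported by CNG channel membrane potential dye signal; 0% = forskolin plus galanin with DMSO and 100% = forskolin alone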
NR5A2 inv ag – inverse agonists of human LRH-1 (NR5A2). O00482. HEK293T StAR-luciferase reporter, LRH-1 transfected, 24 h. inhibition, % at 3.6 µM. 360,000 compounds, 0.13% hits. AID 602396;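 active means inhibition above the mean inhibition of all tested compounds plus 3 SD, cut at about 73% in these data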;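 further: 0% = DMSO wells and 100% = reporter-only cells lacking LRH-1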
SRC1 inh – inhibitors of human steroid receptor coactivator 1 (SRC1) | inhibition, % at 3.6 µM | 360,000 compounds, 0.12% hits | Q15788 | HEK293 GAL4-SRC1 luciferase reporter, luminescence;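 active means inhibition above the campaign mean plus 3 SD, with each screening campaign given its own cutoff, cut at about 60% in these data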;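 further: 0% = DMSO treated cells and 100% = gossypol at 36 µM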
Target sequence (Q15788 whole entry, looked up, the tested form may be a part): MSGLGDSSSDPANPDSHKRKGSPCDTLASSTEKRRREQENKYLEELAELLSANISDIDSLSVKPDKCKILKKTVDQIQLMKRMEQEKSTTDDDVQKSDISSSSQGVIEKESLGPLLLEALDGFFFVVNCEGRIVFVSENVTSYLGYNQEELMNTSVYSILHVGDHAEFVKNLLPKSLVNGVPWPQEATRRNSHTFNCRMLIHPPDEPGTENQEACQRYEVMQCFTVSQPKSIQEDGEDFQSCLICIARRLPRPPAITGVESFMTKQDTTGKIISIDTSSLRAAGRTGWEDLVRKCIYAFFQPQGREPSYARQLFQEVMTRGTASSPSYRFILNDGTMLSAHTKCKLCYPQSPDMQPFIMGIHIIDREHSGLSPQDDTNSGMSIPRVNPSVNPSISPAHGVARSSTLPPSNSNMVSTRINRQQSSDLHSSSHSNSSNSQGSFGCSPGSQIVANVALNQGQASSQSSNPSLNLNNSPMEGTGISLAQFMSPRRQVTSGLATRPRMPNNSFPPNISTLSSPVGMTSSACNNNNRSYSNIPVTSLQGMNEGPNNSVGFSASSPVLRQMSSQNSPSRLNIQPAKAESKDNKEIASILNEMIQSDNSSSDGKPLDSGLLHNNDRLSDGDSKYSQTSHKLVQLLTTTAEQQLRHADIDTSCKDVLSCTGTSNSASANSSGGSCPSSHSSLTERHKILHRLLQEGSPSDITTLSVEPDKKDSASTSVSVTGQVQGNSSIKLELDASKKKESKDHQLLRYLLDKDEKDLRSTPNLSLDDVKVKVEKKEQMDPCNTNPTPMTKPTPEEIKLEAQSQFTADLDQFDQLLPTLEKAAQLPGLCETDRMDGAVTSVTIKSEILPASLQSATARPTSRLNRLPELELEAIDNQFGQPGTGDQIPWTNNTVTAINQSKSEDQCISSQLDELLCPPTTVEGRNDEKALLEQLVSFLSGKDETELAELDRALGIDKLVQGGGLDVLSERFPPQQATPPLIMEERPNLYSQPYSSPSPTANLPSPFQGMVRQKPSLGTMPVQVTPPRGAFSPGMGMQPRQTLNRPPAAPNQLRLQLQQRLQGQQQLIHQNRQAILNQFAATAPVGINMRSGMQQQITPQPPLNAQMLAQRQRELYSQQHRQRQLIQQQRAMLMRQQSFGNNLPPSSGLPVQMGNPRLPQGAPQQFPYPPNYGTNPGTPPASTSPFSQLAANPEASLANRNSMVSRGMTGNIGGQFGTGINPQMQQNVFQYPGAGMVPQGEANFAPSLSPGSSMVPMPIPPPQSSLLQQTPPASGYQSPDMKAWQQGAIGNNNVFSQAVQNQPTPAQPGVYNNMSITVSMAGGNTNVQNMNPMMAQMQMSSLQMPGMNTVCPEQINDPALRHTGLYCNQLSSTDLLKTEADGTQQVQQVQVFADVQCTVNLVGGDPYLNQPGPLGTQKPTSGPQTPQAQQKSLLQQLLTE
NCOA2 inhibitor – inhibits human steroid receptor coactivator 2. inhibition, % at 9 µM. Q15596. AID 651957. 370,000 compounds, 0.17% hits. HEK293 GAL4-SRC2 luciferase reporter, luminescence;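 active means inhibition above the mean inhibition of all tested compounds plus 3 SD, set per campaign, cut at about 52% in these data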;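 further: 0% = DMSO treated cells and 100% = cells given Gossypol at 36 µM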
NR2F2 inh – blocks human COUP-TFII nuclear receptor | P24468 | HEK293T NGFI-A luciferase reporter, luminescence | inhibition, % at 8.6 µM | 370,000 compounds, 0.7% hits | AID 686940;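 active means inhibition above a per-plate cutoff, mean inhibition of test wells between control levels plus 3 SD, cut at about 38% in these data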;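 further: cells cotransfected with COUP-TFII expression vector driving the NGFI-A reporter; 0% = median of COUP-TF2 test wells and 100% = reporter-only cells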
NCOA3 inh – human NCOA3 inhibition; Q9Y6Q9; HEK293 GAL4-SRC3 luciferase reporter, luminescence; inhibition, % at 3.6 µM; 360,000 compounds, 0.17% hits;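 active means inhibition above a per-campaign cutoff, the mean of all compounds plus 3 SD, cut at about 60% in these data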;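 further: 0% = DMSO-treated cells and 100% = gossypol-treated cells at 36 µM; higher means less SRC3-driven luciferase light from the GAL4 reporter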
GalR3 conf – GalR3 (human) antagonism, confirmation | 1,600 compounds, 59% hits | shares compounds with GalR3 antag | AID 652245 | HEK293 GalR3 CNG cAMP biosensor, membrane potential fluorescence; galR3 fused to GalR1 carboxy tail; challenged with forskolin and galanin at EC90 | inhibition, % at 3 µM;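 active means inhibition above the primary screen's cutoff, the mean inhibition of all screened compounds plus 3 SD, cut at about 13% in these data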;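 further: 0% = forskolin plus galanin and 100% = forskolin alone with DMSO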
CNG parental – parental cell agonism counter-screen for GalR3 antagonists; shares compounds with GalR3 antag; HEK293-CNG parental cells, cAMP membrane potential fluorescence; normalised: DMSO wells 0%, forskolin wells 100%; activation, % at 3 µM; 1,600 compounds, 10% hits; AID 652268; in the data active means activation above about 1.3%
Numbers without * were called inactive; x = no result given. Only some compounds are listed: those with a hit (about 1.1% of all), similar ones and a draw of the others.

SMILES	GalR3 antag	NR5A2 inv ag	SRC1 inh	NCOA2 inhibitor	NR2F2 inh	NCOA3 inh	GalR3 conf	CNG parental
Cc1cccc(OCC(C)CN2CCC(C(O)(c3ccccc3)c3ccccc3)CC2)c1 (stereo unspecified)	x	x	x	2	-12	x	x	x
O=C(NCC(=O)N1CCN(c2ccccc2)CC1)c1ccc(Cl)cc1	14*	20	-1	0	-18	3	1	0
CCN1CCCC1CNCc1cc(OC)c(OC)c(OC)c1 (stereo unspecified)	-7	11	4	0	18	-3	x	x
O=C(Nc1ccccc1NS(=O)(=O)c1ccc(F)cc1)C1CCC1	x	-19	4	1	8	10	-3	0
CN1Cc2nnn(Cc3ccccc3)c2-c2ccccc2S1(=O)=O	x	x	x	-7	2	x	x	x
CCOc1cc(C2NC(=O)NC(C)=C2C(=O)OCc2ccccc2)ccc1O (stereo unspecified)	13*	-15	-26	3	-9	-4	15*	0
COc1ccc(OC)c(-c2nnc3n2N=C(c2ccc(OC)c(OC)c2)CS3)c1	50*	41	-45	1	-130	5	34*	1.5*
COc1ccccc1N1C(=O)S/C(=C\c2cc(C)n(C)c2C)C1=O	19*	-119	-66	-43	-46	-72	1	0
CSc1cccc(NC(=O)c2ccc(CN3CCc4ccccc4C3)cc2)c1	47*	9	4	20	36	21	104*	0
COc1ccc(C2=Nn3c(nnc3C3CCCCC3)SC2)cc1OC	49*	18	-64	-30	-87	-34	48*	1
O=C(NC1CCCCN(Cc2cccc(C(F)(F)F)c2)C1=O)c1ccc(Cl)c(Cl)c1 (stereo unspecified)	x	x	x	10	-15	x	x	x
COc1cc(/C=C2\SC(=S)N(CCC(=O)NC3CCCC3)C2=O)cc(OC)c1OC	-7	8	7	-3	3	58	x	x
CCOC(=O)Nc1ccc2c(c1)[C@@]1(CC(=O)N(CC(C)C)C1c1ccccc1)C(=O)N2C (stereo partly specified)	x	x	x	2	2	x	x	x
CCCn1nc(C(=O)NNC(=O)CCCOc2ccc(OC)cc2)c2ccccc2c1=O	58*	19	-22	3	-16	1	44*	0
CCOc1cc(CNCC2CCCN2CC)cc(Cl)c1OC (stereo unspecified)	15*	-20	-5	15	-5	-8	3	1
COC(=O)[C@H]1C[C@@]2(N3CCCCC3)c3ccccc3N(C(=O)OC(C)(C)C)[C@H]2N1C(=O)OC(C)(C)C	x	x	x	25	5	x	x	x
COc1ccc(COC(=O)C2=C(C)NC(=O)NC2c2cc(Br)c(O)c(OC)c2)cc1 (stereo unspecified)	29*	10	-8	-2	-34	2	35*	0
C=CS(=O)(=O)N(Cc1nnn(Cc2ccccc2)c1Br)[C@@H](CC(C)C)C(=O)OC	x	x	x	24	8	x	x	x
CN(C(=O)c1ccc(NC(=O)Cc2cccc(NC(=O)C3CCCN(C(=O)CCc4ccccc4)C3)c2)cc1)C1CCCC1 (stereo unspecified)	-4	-6	6	-6	23	8	x	x
Cn1c(=O)c2c(nc(NCCCN3CCOCC3)n2Cc2ccc(Cl)cc2)n(C)c1=O	14*	-12	0	-13	-2	15	15*	0
CC(C)[C@H](NC(=O)[C@H](C)NC(=O)OC(C)(C)C)C(=O)N1CCC2CCN(Cc3ccccc3)CC21 (stereo partly specified)	-6	x	x	-10	-10	x	x	x
C[C@H](O)[C@@H]1C(=O)N2CCc3c([nH]c4cccc(-c5ccccc5)c34)[C@@H]2C[C@@H]1N(C)C(=O)c1ccco1	-8	x	x	-16	8	x	x	x
COc1cc(NC(=O)c2[nH]c(C)c(C(C)=O)c2C)c(OC)cc1Cl	x	x	x	x	-23	x	x	x
Cc1cc(F)ccc1N1CCC(N2CCN(C(C)C)C(CCO)C2)CC1 (stereo unspecified)	18*	19	-14	2	0	-4	1	1
COC(=O)C1CN(CCc2ccccc2)CCS(=O)(=O)N1Cc1ccc(C(F)(F)F)cc1 (stereo unspecified)	x	x	x	1	8	x	x	x
SMILES	GalR3 antag	NR5A2 inv ag	SRC1 inh	NCOA2 inhibitor	NR2F2 inh	NCOA3 inh	GalR3 conf	CNG parental
CCOC(=O)[C@]12CCCCC/C=C\1N(Cc1ccc(OC)cc1)C(=O)[C@H]2CC(=O)NCc1cccs1	x	x	x	-21	7	x	x	x
O=C(Nc1cccc(F)c1)C1CCCN(S(=O)(=O)c2ccc(-n3cnnn3)cc2)C1 (stereo unspecified)	14*	-2	14	13	-4	2	0	-1
Clc1ccc(/C=N/N2CCN(Cc3ccccc3)CC2)cc1	3	-8	-26	17	-4	-8	x	x
CC(C)(C)C1=C(C#N)C(c2cc3c(cc2Br)OCO3)C(C#N)=C(N)O1 (stereo unspecified)	x	-12	-4	-3	-23	-1	-3	0
COc1cccc(C2=NOC(C(=O)NCC3CCCO3)C2)c1 (stereo unspecified)	35*	-8	-5	-10	-10	10	8	0
Brc1ccccc1Cn1nnc(-c2ccc(N3CCOCC3)cc2)n1	x	x	x	-27	-12	x	x	x
Nc1ncnc2c1ncn2[C@@H]1O[C@H](CO)[C@@H](O)[C@H]1O	112*	12	5	-2	-17	9	-20	5.8*
Cc1nnc(Sc2cc(NCCCO)c([N+](=O)[O-])c3nonc23)s1	21*	4	-1	-26	3	-12	5	0
C=CCOc1ccc(-c2nc3c(c(=O)[nH]c(=O)n3Cc3ccccc3)n2CCCOC)cc1	-8	7	-15	-33	1	9	x	x
CCOc1ccc(OCCC(=O)NNC(=O)c2nn(C)c(=O)c3ccccc23)cc1	-4	-4	-17	-19	4	6	x	x
COc1ccc(/C=C2\CC3(OC(=O)C4CCCC4)CCCN2C3)cc1 (stereo unspecified)	x	x	x	-39	-9	x	x	x
O=C(NCCc1ccccn1)c1ccc2c(c1)ncn2C1CCCCC1	x	x	x	-31	-27	x	x	x
COc1ccccc1CCNC(=O)C(=O)NCC1OCCN1S(=O)(=O)c1ccc2c(c1)OCCO2 (stereo unspecified)	14*	-5	-1	7	13	-5	7	0
COc1cccc(-c2ccc(-c3noc(-c4ccccc4F)n3)c(OC)n2)c1	-6	-7	0	-1	3	15	x	x
O=C(Nc1cccc2c1CCCC2)c1cc([N+](=O)[O-])ccc1Cl	-8	18	28	58*	17	22	x	x
